# Reference: the antibiotic and cytotoxicity screens of Wong et al. (2023)
# About 1,500 (3.8%) of roughly 39,000 compounds were called active. This is one part of a sample in which actives are shown more often than they occur.
# Tested on: HSkMC (human skeletal muscle cells)
# Assay: cytotoxicity call (relative viability < 0.9)
# Details: 10 µM
row,Compound,cytotoxicity call
1,CCCCC(=O)OCC(=O)[C@]1(O)Cc2c(O)c3c(c(O)c2[C@@H](O[C@H]2C[C@H](NC(=O)C(F)(F)F)[C@H](O)[C@H](C)O2)C1)C(=O)c1c(OC)cccc1C3=O,active
2,COCCN1CCC(N(Cc2ccc(-c3ccc(C(F)(F)F)cc3)cc2)C(=O)Cn2c(SCc3cccc(F)c3F)cc(=O)c3ccccc32)CC1,active
3,COc1ccc(CN(C)C[C@@H]2OCCCC[C@@H](C)Oc3ccc(NC(=O)NC(C)C)cc3C(=O)N([C@H](C)CO)C[C@H]2C)cc1,inactive
4,C[C@H]1CN([C@@H](C)CO)C(=O)Cc2cc(NS(C)(=O)=O)ccc2O[C@@H]1CN(C)Cc1ccc2c(c1)OCO2,inactive
5,Cc1noc(C)c1S(=O)(=O)N(C)C[C@H]1OCCCC[C@@H](C)Oc2ccc(NC(=O)Nc3ccccc3)cc2C(=O)N([C@H](C)CO)C[C@@H]1C,inactive
6,C[C@@H]1CCCCO[C@H](CN(C)Cc2ccc(C(F)(F)F)cc2)[C@H](C)CN([C@H](C)CO)C(=O)c2cc(NC(=O)NC3CCCCC3)ccc2O1,active
7,C[C@@H]1CCCCO[C@@H](CN(C)C(=O)C2CCCCC2)[C@H](C)CN([C@@H](C)CO)C(=O)c2cc(NC(=O)Nc3ccc(C(F)(F)F)cc3)ccc2O1,inactive
8,C[C@H](CO)N1C[C@H](C)[C@H](CN(C)S(=O)(=O)c2cn(C)cn2)Oc2ccc(NS(=O)(=O)c3ccccc3)cc2CC1=O,inactive
9,C[C@@H]1CCCCO[C@H](CN(C)CC2CC2)[C@@H](C)CN([C@H](C)CO)C(=O)c2cc(NC(=O)Nc3cccc4ccccc34)ccc2O1,inactive
10,Cc1ccc(-c2cnc3c(c2)C(=O)N([C@@H](C)CO)C[C@@H](C)[C@H](CN(C)C(=O)Cc2ccncc2)O3)cc1,inactive
11,C[C@@H]1CN([C@@H](C)CO)C(=O)c2cc(C#CCN(C)C)cnc2O[C@H]1CN(C)S(C)(=O)=O,inactive
12,CCCNC(=O)c1cc2c(c(-c3cccc(-c4cc5ccccc5o4)c3)n1)[C@@H](CCO)N(C(=O)NC(C)C)C2,inactive
13,C[C@@H]1CN([C@@H](C)CO)C(=O)c2cccc(NS(C)(=O)=O)c2O[C@@H]1CN(C)S(C)(=O)=O,inactive
14,COc1ccc(NC(=O)Nc2ccc3c(c2)CC(=O)N([C@@H](C)CO)C[C@@H](C)[C@@H](CN(C)Cc2ccc(C(F)(F)F)cc2)O3)cc1,inactive
15,Cc1ccc(F)cc1NC(=O)[C@@H](C)N,inactive
16,O=C(OC[C@H]1O[C@@H](OC(=O)c2cc(O)c(O)c(O)c2)[C@H](O)[C@@H](O)[C@@H]1O)c1cc(O)c(O)c(O)c1,inactive
17,O=C1CN(S(=O)(=O)Cc2ccccc2)C[C@@H]2[C@@H](c3ccc(C#Cc4cccc(F)c4)cc3)[C@@H](CO)N12,active
18,Cn1nc(C2CC2)cc1N,inactive
19,CC(C)NC(=O)N(C)C[C@@H]1Oc2ccc(NS(=O)(=O)c3cn(C)cn3)cc2C(=O)N([C@H](C)CO)C[C@@H]1C,inactive
20,O=C([O-])C(O)C(O)C(O)C(O)CO.[Na+] (centres undefined),inactive
21,Cc1ccc(S(=O)(=O)Nc2ccc3c(c2)C(=O)N([C@@H](C)CO)C[C@H](C)[C@@H](CN(C)Cc2ccncc2)OCCCC[C@H](C)O3)cc1,inactive
22,O=C(C[C@H]1CC[C@H]2[C@@H](COC[C@@H](O)CN2S(=O)(=O)c2ccc(Oc3ccccc3)cc2)O1)NCCN1CCCCC1,inactive
23,C=CCNC(=O)[C@H]1[C@@H]2C(=O)O[C@@H](c3ccccc3)[C@@H](c3ccccc3)N2[C@@H](c2ccccc2OCCO)[C@]12C(=O)Nc1ccc(C#CC3(O)CCCCCC3)cc12,inactive
24,CCCC#Cc1cnc2c(c1)C(=O)N([C@H](C)CO)C[C@@H](C)[C@H](CN(C)S(=O)(=O)c1cccc(OC)c1)O2,inactive
25,O=C(CCCCC(=O)N/N=C/c1cc(I)cc(I)c1O)NO,inactive

row,Compound,cytotoxicity call
1,COc1cc(C2c3cc4c(cc3C(OC3OC5COC(C)OC5C(O)C3O)C3COC(=O)C23)OCO4)cc(OC)c1O (centres undefined),inactive
2,Cc1ccc(S(=O)(=O)Nc2ccc3c(c2)CC(=O)N([C@@H](C)CO)C[C@@H](C)[C@@H](CN(C)Cc2ccc(-c4ccccc4)cc2)O3)cc1,active
3,COc1cccc(CNC(=O)c2cc3c(c(-c4cccc(-c5cccc(C#N)c5)c4)n2)[C@@H](CCO)N([S@](=O)C(C)(C)C)C3)c1,inactive
4,O=C(O)c1ccnc2nc[nH]c12,inactive
5,Cc1noc(C)c1NC(=O)N(C)C[C@H]1OCCCC[C@@H](C)Oc2ccc(NS(=O)(=O)c3ccc(F)cc3)cc2C(=O)N([C@@H](C)CO)C[C@@H]1C,inactive
6,COc1cc2nc(N3CCN(C(=O)C4CCCO4)CC3)nc(N)c2cc1OC.Cl (centres undefined),inactive
7,CN(C)CCCCCCNC(=O)[C@@H]1C[C@@H]2C(=O)NCC(=O)N2[C@@H]1c1cccc(OCCO)c1,inactive
8,COc1ccc(C(=O)CO)cc1,inactive
9,Cc1ccc(S(=O)(=O)Nc2ccc3c(c2)CC(=O)N([C@@H](C)CO)C[C@@H](C)[C@H](CN(C)Cc2ccc(-c4ccccc4)cc2)O3)cc1,inactive
10,CC(C)Nc1ncnc(N)c1[N+](=O)[O-],inactive
11,C[C@@H]1CN([C@@H](C)CO)C(=O)c2cccc(NC(=O)NC3CCCCC3)c2O[C@H]1CN(C)Cc1ccc(Cl)c(Cl)c1,inactive
12,O=C(Nc1ccc(C(F)(F)F)cc1)Nc1ccc2c(c1)[C@@H]1C[C@@H](CC(=O)N3CCc4ccccc4C3)O[C@H](CO)[C@@H]1O2,inactive
13,CN(C)CC(=O)N1[C@@H]2c3cccc(=O)n3C[C@H]1[C@H](CO)[C@H]2C(=O)NCc1ccccc1,inactive
14,COc1ccc(-c2cnc3c(c2)C(=O)N([C@H](C)CO)C[C@@H](C)[C@H](CN(C)C(=O)Cc2ccncc2)O3)cc1,inactive
15,COc1ccc(NC(=O)Nc2ccc3c(c2)C(=O)N([C@H](C)CO)C[C@@H](C)[C@H](CN(C)Cc2ccc(C(F)(F)F)cc2)OCCCC[C@H](C)O3)cc1,inactive
16,Cc1ccc(S(=O)(=O)Nc2ccc3c(c2)CC(=O)N([C@@H](C)CO)C[C@H](C)[C@H](CN(C)Cc2ccc(Oc4ccccc4)cc2)O3)cc1,active
17,C[C@H](CO)N1C[C@H](C)[C@@H](CN(C)C(=O)Nc2cccc3ccccc23)Oc2ccc(NC(=O)Cc3ccccc3)cc2CC1=O,active
18,COc1c(C)cccc1C(=O)N1CC[C@H](c2nn(CCN)c3ncccc23)C1,inactive
19,C[C@H]1CN([C@@H](C)CO)C(=O)c2cc(NS(=O)(=O)c3ccc(F)cc3)ccc2O[C@H]1CN(C)Cc1ccc(Oc2ccccc2)cc1,inactive
20,C[C@H](CO)N1C[C@H](C)[C@H](CN(C)S(=O)(=O)c2ccc(Cl)cc2)Oc2ccc(NC(=O)CCN3CCOCC3)cc2CC1=O,inactive
21,CO[C@H]1CN(C)C(=O)c2ccc(NS(=O)(=O)c3cn(C)cn3)cc2OC[C@@H](C)N(CC2CC2)C[C@@H]1C,inactive
22,COC[C@H]1CNN1C(=O)Nc1c(C)noc1C,inactive
23,C[C@H](CO)N1C[C@H](C)[C@H](CN(C)Cc2ccc(-c3ccccc3)cc2)Oc2ccc(NC(=O)Nc3ccccc3)cc2C1=O,inactive
24,NC(=O)N1CCC(CC(=O)N2CCC([C@H]3c4ncc(Br)cc4CCc4cc(Cl)cc(Br)c43)CC2)CC1,inactive
25,C[C@@H]1CN([C@H](C)CO)C(=O)c2cc(NC(=O)Nc3ccc(C(F)(F)F)cc3)ccc2O[C@@H](C)CCCCO[C@@H]1CN(C)S(=O)(=O)c1cccs1,inactive

row,Compound,cytotoxicity call
1,C[C@@H]1CN([C@@H](C)CO)C(=O)c2cc(NC(=O)Nc3ccc(C(F)(F)F)cc3)ccc2O[C@@H]1CN(C)C(=O)Nc1ccccc1,active
2,C[C@@H]1CN([C@H](C)CO)C(=O)Cc2cc(NC(=O)Nc3ccc(C(F)(F)F)cc3)ccc2O[C@H]1CN(C)Cc1ccc(C(F)(F)F)cc1,active
3,Cc1ccc(S(=O)(=O)Nc2ccc3c(c2)C(=O)N([C@@H](C)CO)C[C@H](C)[C@@H](CN(C)S(=O)(=O)c2ccc(F)cc2)OCCCC[C@@H](C)O3)cc1,inactive
4,C[C@H](CO)N1C[C@H](C)[C@@H](CN(C)Cc2ccc(C(F)(F)F)cc2)Oc2ccc(NC(=O)Cn3cnnn3)cc2CC1=O,inactive
5,Cc1c2occ(C(C)(C)C)c2cc2c3c(c(=O)oc12)CCCC3,inactive
6,C[C@@H]1CN([C@H](C)CO)C(=O)Cc2cc(NC(=O)Nc3ccc(C(F)(F)F)cc3)ccc2O[C@H]1CN(C)Cc1ccc2c(c1)OCO2,inactive
7,C[C@@H]1CCCCO[C@H](CN(C)C(=O)Nc2cccc3ccccc23)[C@@H](C)CN([C@@H](C)CO)C(=O)c2cc(NC(=O)Nc3ccc(C(F)(F)F)cc3)ccc2O1,inactive
8,CN(C)c1ccc2nc3ccc(N(C)C)cc3[s+]c2c1.O.[Cl-],active
9,C[C@H]1CN([C@@H](C)CO)C(=O)Cc2cc(NS(=O)(=O)c3ccc(F)cc3)ccc2O[C@@H]1CN(C)Cc1ccc(-c2ccccc2)cc1,active
10,C[C@H]1CCCCO[C@@H](CN(C)S(=O)(=O)c2cn(C)cn2)[C@@H](C)CN([C@@H](C)CO)C(=O)c2cc(NC(=O)Nc3ccc(C(F)(F)F)cc3)ccc2O1,active
11,C[C@@H]1CN([C@H](C)CO)C(=O)c2cccc(NC(=O)Nc3cccc4ccccc34)c2O[C@@H]1CN(C)C(=O)Nc1ccc(F)cc1,active
12,Cc1ccc(O)c(C(C)(C)C)c1,inactive
13,C[C@@H]1CCCCO[C@H](CN(C)C(=O)Nc2ccc3c(c2)OCO3)[C@H](C)CN([C@@H](C)CO)C(=O)c2cc(NS(=O)(=O)c3ccc(F)cc3)ccc2O1,inactive
14,C[C@@H]1CN([C@H](C)CO)C(=O)c2cc(Br)cnc2O[C@H]1CN(C)Cc1ccc2c(c1)OCO2,inactive
15,C[C@@H]1CCCCO[C@H](CN(C)Cc2ccccc2)[C@H](C)CN([C@H](C)CO)C(=O)c2cc(NC(=O)Nc3ccc(F)cc3)ccc2O1,inactive
16,NCC[C@@H]1CC[C@@H](NC(=O)C2CCCCC2)[C@@H](CO)O1,inactive
17,O=C1CSC(=S)N1,inactive
18,O=C(C[C@@H]1CC[C@@H]2[C@H](COC[C@@H](O)CN2S(=O)(=O)c2ccccc2)O1)NCc1ccc2c(c1)OCO2,inactive
19,O=C(C[C@H]1C[C@@H]2c3cc(NC(=O)c4ccc5c(c4)OCO5)ccc3O[C@@H]2[C@@H](CO)O1)NCc1ccc(Oc2ccccc2)cc1,inactive
20,COCCNC(=O)C[C@H]1CC[C@@H]2[C@@H](COc3ccc(NS(=O)(=O)c4ccc(Cl)cc4)cc3C(=O)N2C)O1,inactive
21,COc1ccc(S(=O)(=O)N(C)C[C@H]2Oc3c(NC(=O)NC(C)C)cccc3C(=O)N([C@H](C)CO)C[C@H]2C)cc1,inactive
22,COc1ccccc1C#Cc1ccc2c(c1)O[C@H](CN(C)Cc1ccncc1)[C@H](C)CN([C@H](C)CO)S2(=O)=O,inactive
23,C[C@H](CO)N1C[C@H](C)[C@@H](CN(C)Cc2ccc(Oc3ccccc3)cc2)Oc2c(NC(=O)C3CCCCC3)cccc2C1=O,active
24,Cc1ccc(S(=O)(=O)N(C)C[C@H]2Oc3ccc(NS(=O)(=O)c4ccc(F)cc4)cc3C(=O)N([C@@H](C)CO)C[C@H]2C)cc1,inactive
